The list is not random: actives were taken first. Their share in the collection is about 21%.
Shiga inhibitor: blocks Shiga toxin action in Vero cells | Vero cells, Shiga toxin protein synthesis inhibition reporter | inhibition, % at 38.7 µM | 290,000 compounds, 9.2% hits | AID 2315; in the data active means inhibition mostly above about 28%, no sharp cut-off; inactive means mostly below about 43%; further: 0% is about no effect
Pf growth 96h: inhibits malaria parasite growth, 96 h | P. falciparum luciferase reporter growth, 96 h | 320,000 compounds, 6.9% hits | Potency, µM (titrated, usually from 28.7 µM), for inactives: at the highest dose activity change, negative = inhibition, usual class: inhibitors; further: potency means the concentration at half of the fitted maximal effect; on the % scale 0 is the no-effect control and ±100 the full control effect
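Erythrocytes infected with luciferase-expressing P. falciparum were dispensed at 2% hematocrit and 0.05% parasitemia (final), then incubated with compounds 96 hours at 37 C in 5% CO2. Luminescence after detection reagent addition reported growth.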
Pf growth 48h: inhibits P. falciparum growth in the first generation, 48 h. P. falciparum luciferase growth in erythrocytes, 48 h. Potency, µM (series often up to 28.7 µM), for inactives: at the highest dose activity change, negative = inhibition, usual class: inhibitors. 310,000 compounds, 5.9% hits; further: potency means the concentration at half of the fitted maximal effect; on the % scale 0 is the no-effect control and ±100 the full control effect
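Parasite viability was followed by luminescence of a genomically integrated firefly luciferase. Cultures held 0.1% parasitemia at 2% hematocrit (final), incubated under 5% CO2 at 37 C.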
Cycloheximide cs: counter-screen for Shiga toxin inhibitors: cycloheximide protein synthesis inhibition; cell reporter, cycloheximide protein synthesis inhibition counterscreen; max response, %; 300,000 compounds, 12% hits; AID 2314; in the data active means max response mostly above about 13%, no sharp cut-off; inactive means mostly below about 14%; further: read at 38.3 µM for the half of the compounds with a filed dose; 0% is about no effect
An asterisk follows results filed as active; u = inconclusive; x = no result given; [ ] = another dose, or the depositor's remark. Unless noted, the call rests on the fitted dose curve; in most records, active means well fitted inhibition curve with a large enough effect; inconclusive means small, poorly fitted or top-dose-only effect, or another doubt; inactive means no such curve, though single readings can be large or run the other way.

SMILES	Shiga inhibitor	Pf growth 96h	Pf growth 48h	Cycloheximide cs
Cc1ccc(/C=C(\C#N)C(=O)NC(C)C)o1	12	22%	0%	8
COc1ccc(CCNc2cc(C)nc3c(-c4ccc(Cl)cc4)cnn23)cc1OC	-8	5%	-14%	6
CC1CN(C(=O)c2ccc(Br)c(S(=O)(=O)N3CCOCC3)c2)CC(C)O1 (stereo not drawn)	x	-28%	-27%	x
Cc1ccccc1-n1ncc2c1CC(C)(C)CC2NC(=O)c1snnc1C (stereo not drawn)	-10	5.9µM*	u	-1
COc1ccccc1C/C(N)=N/OC(=O)c1cccc([N+](=O)[O-])c1	47	u	12µM*	5
CCN(CC)S(=O)(=O)c1ccc2oc(C(=O)N3CCc4ccccc4C3)c(C)c2c1	4	9.3µM*	u	-5
COc1ccc(NC(=O)COc2ccc(C)cc2)c([N+](=O)[O-])c1	86*	-3%	454%	44*
COc1ccc(NC(=O)CSc2nncc3ccccc23)cc1	-12	13%	27%	20
CCCCOC(=O)c1ccc(NC(=S)N2CCN(c3ncc4c(=O)c(C(=O)O)cn(CC)c4n3)CC2)cc1	-3	1.3µM*	2.6µM*	-2
NC(=O)c1ccc([N+](=O)[O-])cc1Cl	x	11µM*	u	x
O=C(Nc1ccc2c(c1)oc1ccccc12)c1ccc2c(c1)OCO2	73	u	79%	45*
C/C(=N\Nc1cc(N2CCOCC2)ncn1)c1ccccc1	30*	u	0%	28*
CC1CCN(C(=O)C2CCC(C)(C(=O)O)C2(C)C)CC1 (stereo not drawn)	-10	0%	12%	-5
C#CCOCCOCCOCCNc1nc(N2CCN(C(=O)Cn3cc(CCCN=C(N)N)nn3)CC2)nc(N2CCN(C(=O)[C@H]([C@@H](C)CC)n3cc(CCC(=O)O)nn3)CC2)n1	-13	-15%	-11%	-4
CCOc1cccc(C(=O)NC(=S)Nc2ccc(Cl)cc2C(=O)O)c1	24	8%	37%	-2
COc1ccc(CCNC(=O)c2cc(C)oc2C)cc1OC	26	2%	21%	-2
CCOc1ccc(N=CC2=C(O)CC(C)(C)CC2=O)cc1	189*	-22%	4%	-3
COc1ccc(CC(=O)O/N=C(\N)c2ccncc2)cc1	82*	3%	4%	15*
COC(=O)c1c(NC(=O)c2ccccc2)sc(C(=O)c2ccccc2)c1C	-13	9.3µM*	u	2
CCN1CCN(C(=O)C2CCC(=O)N(CCCN3CCCC3=O)C2)CC1 (stereo not drawn)	-7	161%	18%	-6
CCc1nnc(NC(=O)C2COc3ccccc3O2)s1 (stereo not drawn)	42	x	114%	36*
Cc1ccc(Nc2nc(C)cs2)cc1	125*	u	262%	54*
c1ccc(CCc2nn3c(-c4ccncc4)nnc3s2)cc1	18	-9%	u	6
Cc1cc(C)n(-c2ccc(NC(=O)C3CCCCN3C(=O)c3ccoc3)cc2)n1 (stereo not drawn)	-2	9.3µM*	-5%	12
CCCN(C(=O)c1cccc(S(=O)(=O)N2CCCc3ccccc32)c1)C1CCS(=O)(=O)C1 (stereo not drawn)	x	u	-29%	x
SMILES	Shiga inhibitor	Pf growth 96h	Pf growth 48h	Cycloheximide cs
COc1ccc(C(=O)C[n+]2cccc3cc(OC)ccc32)cc1	-8	u	9.3µM*	3
O=C(c1ccco1)N1CCN(C(=O)c2ccc(CS(=O)c3ccc(Cl)cc3)o2)CC1 (stereo not drawn)	-14	u	8%	-13
COC(=O)CN(C(=S)Nc1ccc(F)cc1)C1CC(=O)N(c2ccccc2)C1=O (stereo not drawn)	-8	7%	10µM*	-2
Cc1ccccc1NS(=O)(=O)c1ccc2c(c1)NC(=O)CCS2	-2	12µM*	-23%	13
COc1ccc(CCN(C)C(=O)CN2C(=O)NC3(CCCc4ccccc43)C2=O)cc1OC (stereo not drawn)	x	u	-26%	x
COc1cc(NC(=O)c2ccc(N)nc2)cc(C(=O)Nc2cccc(C(F)(F)F)c2)c1	55*	0.74µM*	0.74µM*	13
COc1ccc(C2=NO[C@@](CC(=O)O)(C(=O)Nc3ccc4c(c3)OCCO4)C2)cc1	62*	25%	-2%	30*
COc1nc(NCCc2ccc(OC)c(OC)c2)nc(Nc2ccccc2)n1	x	u	u	54*
O=C(NCCSc1ccc(Br)cc1)c1ccc2nc[nH]c2c1	16	-12%	13%	21*
COc1ccc(-c2csc(N3CCOCC3)n2)cc1OC	75*	-20%	125%	51*
Oc1ccc(Cl)cc1CN1CCN(Cc2ccccc2)CC1	14	x	1.5µM*	-1
CC(C)(C)c1ccc(C(=O)Nc2cccnc2)cc1	30	-19%	193%	26*
COc1ccc(C(=O)Nc2cccc(OC)c2)cc1	91*	12%	x	58*
COc1ccccc1N1CCN(c2nccc(C)n2)CC1	-7	2%	25%	-2
O=C(Nc1ccc(F)cc1)c1cccnc1Oc1ccccc1	-3	18%	x	-2
Cn1c2ccccc2c(=O)c2ccc(C#Cc3ccc(N)cc3)cc21	20	9.3µM*	-25%	26*
Cc1ccc(OCC(=O)NC2CCSc3ccccc32)cc1 (stereo not drawn)	x	0%	9%	x
Cc1ccc(CCSc2ccc(C(C)C)cc2)cn1	30*	12µM*	11%	9.2*
CCOc1ccccc1N1CCN(C(=O)c2cc3cc(OC)ccc3[nH]2)CC1	-7	u	u	14
COc1ccc(NC(=O)c2cc(=O)[nH]c(=O)[nH]2)cc1S(=O)(=O)Nc1ccccc1Cl	-2	u	u	11
C=CCNC(=S)NNc1nc2sc3c(c2c(=O)[nH]1)CC(C)(C)OC3	-7	-11%	8%	1
CCN1C(=Nc2ccc(Cl)cc2)SC/C1=C\C(=O)OC	20	u	-23%	22*
COc1ccc(CN2CCC(C)CC2)cc1OCc1ccccc1	1	6%	u	0
CCN1C(=O)/C(=C/c2ccc(C)s2)NC1=S	8	x	8%	18
CCCCCN(C(=O)CCC(=O)OCc1ccc(C(C)(C)C)cc1)c1c(N)n(CCCC)c(=O)[nH]c1=O	-20	8.3µM*	u	-3
SMILES	Shiga inhibitor	Pf growth 96h	Pf growth 48h	Cycloheximide cs
c1ccc(OCCCCn2cnc3ccccc32)cc1	14	-25%	-9%	6
Cc1ccnc(NC(=O)c2cc(S(=O)(=O)NCc3ccccc3)ccc2C)c1	x	0%	-23%	x
COc1ccc(N2CCN(c3cc(C)c4ccccc4n3)CC2)cc1	2	10%	2%	7
O=C(NC(=S)NCCN1CCOCC1)c1ccc(F)cc1	44*	32%	35%	-2
CC(C)c1ccc(NC(=O)C2CCN(S(=O)(=O)c3ccc4c(c3)NC(=O)CO4)CC2)cc1	-10	7%	u	4
CCN(CC)S(=O)(=O)c1ccc2oc(C(=O)NC3CCCc4ccccc43)c(C)c2c1 (stereo not drawn)	31	x	5.2µM*	6
Cc1cc(C)cc(OCC(=O)OCC(=O)N2CC(=O)Nc3ccccc32)c1	-1	35%	u	2

Compound activity (PubChem)
